PubChem BioAssay (NCI)
The panel holds about 79,000 compounds, 15% with a hit somewhere; the sample as a whole holds those more often. Calls of active or inactive are those of the source. Rule as the data show it: active = growth inhibition above about 70%; inactive = the rest.

Legend:
[1] = NCI Yeast Anticancer Drug Screen. Data for the rad52 strain (AID 147);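 also: 0% = growth of vehicle-treated control cultures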; settings: S. cerevisiae rad52 mutant growth inhibition, hits give high values
Outline: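 Yeast strain carrying a DNA damage repair alteration was exposed to test compounds. Growth inhibition was measured relative to vehicle-treated controls.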

[2] = NCI Yeast Anticancer Drug Screen. Data for the wt1 strain (AID 149);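 also: 0% = growth of vehicle-treated wt1 cultures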; settings: S. cerevisiae wt1 strain (SPY 50644) growth inhibition, hits give high values
Outline: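 Compounds are added to wt1 yeast cultures. Growth is then measured. Inhibition is expressed relative to vehicle-treated controls.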

[3] = NCI Yeast Anticancer Drug Screen. Data for the rad50EPP+ strain (AID 151);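 also: 0% = growth of vehicle-treated control cultures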; settings: S. cerevisiae rad50 mutant strain, hits give high values
Outline: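 Yeast strain carrying rad50 alteration (rad50EPP+) exposed to compounds; growth inhibition measured relative to vehicle-treated controls.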

[4] = NCI Yeast Anticancer Drug Screen. Data for the mgt1 strain (AID 153); settings: S. cerevisiae mgt1 mutant growth inhibition, hits give high values
Outline: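 Yeast mgt1 strain (DNA repair/cell-cycle alteration panel) exposed to compounds; growth inhibition measured relative to vehicle-treated controls.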

[5] = NCI Yeast Anticancer Drug Screen. Data for the rad50 strain (AID 155);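 also: 0% = growth of vehicle-only cultures of the same strain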; settings: S. cerevisiae rad50 strain growth inhibition, hits give high values
Outline: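 Inhibition values express reduced yeast growth in compound-treated cultures relative to vehicle-treated controls.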

[6] = NCI Yeast Anticancer Drug Screen. Data for the mec2-1 strain (AID 157); settings: S. cerevisiae mec2-1 strain, hits give high values
Outline: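 mec2-1 yeast strain, carrying an alteration in DNA damage repair or cell cycle control, was exposed to compounds; growth inhibition was measured relative to vehicle-treated controls.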

[7] = NCI Yeast Anticancer Drug Screen. Data for the rad14 strain (AID 159);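 also: 0% = growth of vehicle-treated control cultures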; settings: S. cerevisiae rad14 strain growth inhibition, hits give high values
Outline: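 A mutant yeast strain defective in DNA damage repair is treated with compound; inhibition of its growth is scored against untreated, vehicle-exposed cultures.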

[8] = NCI Yeast Anticancer Drug Screen. Data for the sgs1 mgt1 strain (AID 161);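 also: 0% = growth of cultures given vehicle only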; settings: S. cerevisiae sgs1 mgt1 strain, hits give high values
Outline: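 Percent growth inhibition was derived by comparing compound-exposed mutant yeast with vehicle-exposed cultures. The strain carries alterations in DNA damage repair.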

[9] = NCI Yeast Anticancer Drug Screen. Data for the CLN2oe strain (AID 163);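 also: 0% = growth of vehicle-only control cultures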; settings: S. cerevisiae CLN2oe strain, hits give high values
Outline: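 Yeast cells carrying a defined cell-cycle control alteration were exposed to test compounds. Growth inhibition was scored against vehicle-treated control cultures.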

[10] = NCI Yeast Anticancer Drug Screen. Data for the cln2 rad14 strain (AID 165);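 also: 0% = growth equal to vehicle treated cultures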; settings: S. cerevisiae cln2 rad14 strain, hits give high values
Outline: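 Yeast carrying cln2 and rad14 alterations (cell cycle control and DNA damage repair) were exposed to compounds. Growth inhibition was measured against vehicle-treated controls.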

[11] = NCI Yeast Anticancer Drug Screen. Data for the bub3 strain (AID 167); settings: S. cerevisiae bub3 mutant strain, hits give high values
Outline: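 Steps: expose the mutant yeast strain to compound; grow alongside vehicle-treated cultures; measure growth; express inhibition against the vehicle cultures.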

[12] = NCI Yeast Anticancer Drug Screen. Data for the wt2 strain (AID 169);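 also: 0% = growth of vehicle-treated yeast cultures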; settings: S. cerevisiae wt2 strain growth inhibition, hits give high values
Outline: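 Yeast cells were exposed to test compounds, and growth inhibition was measured relative to vehicle-treated controls.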

[13] = NCI Yeast Anticancer Drug Screen. Data for the mlh1 strain (AID 171);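 also: 0% = growth of vehicle-treated control cultures of the same strain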; settings: S. cerevisiae mlh1 strain growth inhibition, hits give high values
Outline: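 Yeast carrying a defined genetic alteration in DNA damage repair or cell cycle control were exposed to test compounds. Growth inhibition was measured relative to vehicle-treated controls.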

[14] = NCI Yeast Anticancer Drug Screen. Data for the sgs1 strain (AID 173);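 also: 0% = growth of vehicle-only control cultures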; settings: S. cerevisiae sgs1 mutant, hits give high values
Outline: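 Yeast mutant strains carrying defined defects in DNA damage repair or cell cycle control were exposed to test compounds. Growth inhibition was scored against vehicle-treated controls.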

[15] = NCI Yeast Anticancer Drug Screen. Data for the mlh1 rad18 strain (AID 175); settings: S. cerevisiae mlh1 rad18 strain growth inhibition, hits give high values
Outline: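 Growth inhibition of the yeast strain was measured after compound exposure and expressed relative to vehicle-treated controls. The strain carries defined defects in DNA damage repair.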

[16] = NCI Yeast Anticancer Drug Screen. Data for the rad18 strain (AID 177); settings: S. cerevisiae rad18 mutant growth inhibition, hits give high values
Outline: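 Yeast carrying a defined DNA damage repair alteration were exposed to compounds. Growth inhibition was expressed relative to vehicle-treated controls.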

[17] = at 5.0 µM (retest, dose inferred, filed as 0.5)
[18] = at 50.0 µM (retest, dose inferred, filed as 5.0)

Measured: growth inhibition

CCC(=O)c1cc(C(=O)C(=S)SC)cc(C(=O)C(=S)SC)c1
active: [1]; at 11.0 µM 97% | [1]; at 33.0 µM 97% | [1]; at 100.0 µM 90% | [2]; at 11.0 µM 93% | [2]; at 33.0 µM 98% | [2]; at 100.0 µM 96% | [3]; at 11.0 µM 86% | [3]; at 33.0 µM 96% | [3]; at 100.0 µM 93% | [4]; at 11.0 µM 99% | [4]; at 33.0 µM 98% | [4]; at 100.0 µM 95% | [5]; at 11.0 µM 96% | [5]; at 33.0 µM 97% | [5]; [18] 96% | [5]; at 50.0 µM 85.4% | [5]; at 100.0 µM 89% | [6]; at 11.0 µM 98% | [6]; at 33.0 µM 98% | [6]; [18] 96% | [6]; at 50.0 µM 86.8% | [6]; at 100.0 µM 95% | [7]; at 11.0 µM 94% | [7]; at 33.0 µM 98% | [7]; at 100.0 µM 95% | [8]; [18] 96% | [8]; at 50.0 µM 85.3% | [9]; at 11.0 µM 96% | [9]; at 33.0 µM 98% | [9]; at 100.0 µM 91% | [10]; at 50.0 µM 88.7% | [11]; at 11.0 µM 98% | [11]; at 33.0 µM 98% | [11]; at 50.0 µM 86.7% | [11]; at 100.0 µM 91% | [12]; at 11.0 µM 98% | [12]; at 33.0 µM 98% | [12]; at 100.0 µM 94% | [13]; at 11.0 µM 98% | [13]; at 33.0 µM 96% | [13]; at 100.0 µM 93% | [14]; at 11.0 µM 98% | [14]; at 33.0 µM 98% | [14]; at 100.0 µM 95% | [15]; [18] 96% | [15]; at 50.0 µM 86.8% | [16]; at 11.0 µM 97% | [16]; at 33.0 µM 98% | [16]; at 100.0 µM 94%
inactive: [1]; at 1.2 µM 1% | [1]; at 3.7 µM 57% | [2]; at 1.2 µM -2% | [2]; at 3.7 µM 17% | [3]; at 1.2 µM 3% | [3]; at 3.7 µM 50% | [4]; at 1.2 µM -12% | [4]; at 3.7 µM 51% | [5]; at 1.2 µM 1% | [5]; at 3.7 µM 43% | [5]; [17] 30% | [6]; at 1.2 µM -9% | [6]; at 3.7 µM 36% | [6]; [17] 56% | [7]; at 1.2 µM 1% | [7]; at 3.7 µM 22% | [8]; [17] 22% | [9]; at 1.2 µM 28% | [9]; at 3.7 µM 69% | [10]; [17] -3% | [10]; [18] 37% | [11]; at 1.2 µM 6% | [11]; at 3.7 µM 44% | [11]; [17] 35% | [11]; [18] 68% | [12]; at 1.2 µM 19% | [12]; at 3.7 µM 59% | [13]; at 1.2 µM 0% | [13]; at 3.7 µM 40% | [14]; at 1.2 µM 27% | [14]; at 3.7 µM 62% | [15]; [17] 42% | [16]; at 1.2 µM -6% | [16]; at 3.7 µM 49%

CCCCOC(=O)Nc1ccc(C)c(NC(=O)OCCCC)c1
inactive: [1]; at 1.2 µM -4% | [1]; at 3.7 µM -1% | [1]; at 11.0 µM 15% | [1]; at 33.0 µM 26% | [1]; at 100.0 µM 34% | [2]; at 1.2 µM -6% | [2]; at 3.7 µM -2% | [2]; at 11.0 µM -7% | [2]; at 33.0 µM 46% | [2]; at 100.0 µM 12% | [3]; at 1.2 µM 2% | [3]; at 3.7 µM 5% | [3]; at 11.0 µM 27% | [3]; at 33.0 µM 36% | [3]; at 100.0 µM 44% | [4]; at 1.2 µM -9% | [4]; at 3.7 µM -8% | [4]; at 11.0 µM -4% | [4]; at 33.0 µM 8% | [4]; at 100.0 µM 18% | [5]; at 1.2 µM -5% | [5]; at 3.7 µM -3% | [5]; [17] 3% | [5]; at 11.0 µM 9% | [5]; at 33.0 µM 19% | [5]; at 100.0 µM 42% | [6]; at 1.2 µM -6% | [6]; at 3.7 µM -11% | [6]; [17] -2% | [6]; at 11.0 µM -6% | [6]; at 33.0 µM 7% | [6]; [18] 69% | [6]; at 100.0 µM 22% | [7]; at 1.2 µM -3% | [7]; at 3.7 µM -3% | [7]; at 11.0 µM 2% | [7]; at 33.0 µM 11% | [7]; at 100.0 µM 15% | [8]; [17] 1% | [9]; at 1.2 µM -11% | [9]; at 3.7 µM -19% | [9]; at 11.0 µM 11% | [9]; at 33.0 µM 31% | [9]; at 100.0 µM 38% | [10]; [17] -4% | [11]; at 1.2 µM -8% | [11]; at 3.7 µM -9% | [11]; [17] -2% | [11]; at 11.0 µM -8% | [11]; at 33.0 µM 3% | [11]; at 100.0 µM 8% | [12]; at 1.2 µM -4% | [12]; at 3.7 µM -4% | [12]; at 11.0 µM 6% | [12]; at 33.0 µM 52% | [12]; at 100.0 µM 29% | [13]; at 1.2 µM -8% | [13]; at 3.7 µM -6% | [13]; at 11.0 µM 1% | [13]; at 33.0 µM 17% | [13]; at 100.0 µM 36% | [14]; at 1.2 µM -4% | [14]; at 3.7 µM -5% | [14]; at 11.0 µM 8% | [14]; at 33.0 µM 47% | [15]; [17] -1% | [16]; at 1.2 µM -5% | [16]; at 3.7 µM -8% | [16]; at 11.0 µM 12% | [16]; at 33.0 µM 31% | [16]; at 100.0 µM 50%
active: [5]; [18] 78% | [5]; at 50.0 µM 89.9% | [6]; at 50.0 µM 94.3% | [8]; [18] 82% | [8]; at 50.0 µM 88.6% | [10]; [18] 79% | [10]; at 50.0 µM 91.9% | [11]; [18] 72% | [11]; at 50.0 µM 94.5% | [14]; at 100.0 µM 72% | [15]; [18] 84% | [15]; at 50.0 µM 94.5%
